Consider 9 compounds from PubChem BioAssay (Tox21).

Molecules are shown by their SMILES. Records with an inconclusive call do not appear. Calls of active or inactive are those of the source. Unless noted, calls follow the shape of the dose curve; as a rule, active = well fitted curve in the direction sought with a large enough effect in the repeat runs; inconclusive = weak or mixed curves; inactive = no such curve, though single readings can be large; an effect the other way counts as inactive or inconclusive.

A short description of assay [1]: qHTS assay to identify small molecule agonists of the peroxisome proliferator-activated receptor delta (PPARd) signaling pathway - cell viability counter screen (AID 743211). Also: nearly all actives have a fitted effect of over 55% in size. In outline:
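Viability of GeneBLAzer PPARd UAS-bla HEK293H cells was assessed after 17 h compound incubation at 37C, using CellTiter-Glo reagent added after the reporter read and luminescence recorded 30 min later.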
(qHTS replaces the single test concentration by a dilution series.)

Assay [2] deals with Peroxisome proliferator-activated receptor delta (Homo sapiens) (UniProt Q03181). Put plainly: qHTS assay to identify small molecule agonists of the peroxisome proliferator-activated receptor delta (PPARd) signaling pathway (AID 743212; calls by dose curve;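 also: HEK293H cells with PPARd UAS beta-lactamase reporter GeneBLAzer system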). In outline: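 Steps: seed PPARd-bla HEK293H cells; incubate 5 h, 37 C, 5% CO2; add compounds in DMSO; incubate, 37 C; add LiveBLAzer B/G FRET substrate; hold 2 h at room temperature; measure fluorescence.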
Chain of Peroxisome proliferator-activated receptor delta (Homo sapiens) (Q03181 whole entry, looked up): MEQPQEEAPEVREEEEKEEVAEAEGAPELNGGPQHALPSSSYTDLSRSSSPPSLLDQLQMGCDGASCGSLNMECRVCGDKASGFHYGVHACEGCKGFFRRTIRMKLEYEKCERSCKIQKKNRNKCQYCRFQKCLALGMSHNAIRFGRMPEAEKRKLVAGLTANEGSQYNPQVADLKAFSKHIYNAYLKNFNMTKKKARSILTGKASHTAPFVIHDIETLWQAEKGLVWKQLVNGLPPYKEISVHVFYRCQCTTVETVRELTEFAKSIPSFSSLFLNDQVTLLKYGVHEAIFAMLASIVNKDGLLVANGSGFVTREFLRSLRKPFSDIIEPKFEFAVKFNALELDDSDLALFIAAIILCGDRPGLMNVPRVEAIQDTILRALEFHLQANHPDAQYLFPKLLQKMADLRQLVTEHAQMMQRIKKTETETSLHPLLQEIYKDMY

Assay [3] can be described thus: qHTS assay to identify small molecule antagonists of the peroxisome proliferator-activated receptor delta (PPARd) signaling pathway - cell viability counter screen (AID 743213). Also: nearly all actives have a fitted effect of over 50% in size. In outline:
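In this counter screen, HEK293H cells carrying a UAS-beta-lactamase reporter are co-treated with test compounds and 300 nM L165041 (final) for 17 h at 37 C; cell viability is quantified by CellTiter-Glo luminescence.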

Assay [4] concerns the target Peroxisome proliferator-activated receptor delta (Homo sapiens) (UniProt Q03181). Briefly: qHTS assay to identify small molecule antagonists of the peroxisome proliferator-activated receptor delta (PPARd) signaling pathway (AID 743215; active = well fitted inhibition curve with a large enough effect in the signal ratio in the repeat runs, not every such curve was filed as active; the % refers to the signal ratio;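 also: cells stimulated with agonist L165041 at 300 nM final during compound exposure; series mostly up to about 62 µM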). In outline:
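Plated HEK293H PPARd-bla cells rested 5 h at 37 C and 5% CO2. Compound, then agonist L165041 at 300 nM final, was added; 17 h at 37 C followed. Substrate loading, 2 h room temperature, fluorescence measured.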

Assay [5] is described as follows: qHTS assay to identify small molecule agonists of the farnesoid-X-receptor (FXR) signaling pathway - cell viability counter screen (AID 743218). Also: nearly all actives have a fitted effect of over 45% in size. In outline: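 Viability of FXR-bla HEK 293T cells is measured by ATP-based CellTiter-Glo luminescence following 16 h compound treatment at 37 C and a prior 2 h room-temperature beta-lactamase substrate step.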
A short description of assay [6]: qHTS assay to identify small molecule antagonists of the farnesoid-X-receptor (FXR) signaling pathway - cell viability counter screen (AID 743221; active = well fitted cell-killing curve with a large enough effect in the repeat runs, not every such curve was filed as active; also: nearly all actives have a fitted effect of over 50% in size). In outline: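 Quantitative HTS of the Tox21 10K library run in parallel with the beta-lactamase reporter read. HEK 293T cells carrying a UAS-driven bla reporter got compound and 50 uM CDCA (final) for 16 h; ATP-based luminescence followed.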

In assay [7] the target is Vitamin D3 receptor (Homo sapiens) (UniProt P11473). Put plainly: qHTS assay to identify small molecule agonists of the vitamin D receptor (VDR) signaling pathway (AID 743222; calls by dose curve). In outline:
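Fluorescence from cleaved LiveBLAzer B/G FRET substrate served as readout. VDR-bla cells had been treated 16 h at 37C with test compounds in DMSO, following a 4 h settling period, and substrate was loaded for 2 h at RT.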

Assay [8] shares this target. Put plainly: qHTS assay to identify small molecule antagonists of the vitamin D receptor (VDR) signaling pathway (AID 743223; active = well fitted inhibition curve with a large enough effect in the signal ratio in the repeat runs, not every such curve was filed as active; the % refers to the signal ratio). In outline:
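Fluorescence from LiveBLAzer B/G FRET substrate, read after 2 h at room temperature, reflects beta-lactamase reporter activity in VDR-bla cells treated 16 h at 37C with compounds and agonist 1alpha,25-dihydroxyvitamin D3 (3 nM final).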

Assay [9] is described as follows: qHTS assay to identify small molecule agonists of the vitamin D receptor (VDR) signaling pathway - cell viability counter screen (AID 743224). Also: series mostly up to about 63 µM; nearly all actives have a fitted effect of over 50% in size. In outline:
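Compounds were pin-transferred onto VDR-bla cells plated 4 h earlier; following 16 h incubation at 37C, cell viability was quantified by CellTiter-Glo luminescence after 30 min at room temperature.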

Assay [10] can be described thus: qHTS assay to identify small molecule antagonists of the vitamin D receptor (VDR) signaling pathway - cell viability counter screen (AID 743225). Also: nearly all actives have a fitted effect of over 50% in size. In outline: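 Cells (VDR-UAS-bla HEK 293T) are plated, rested 4 h at 37C, dosed with compound and 3 nM final 1-alpha,25-dihydroxy vitamin D3, and incubated 16 h. Viability is taken from CellTiter-Glo luminescence in the reporter wells.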

Assay [11] is described as follows: qHTS assay to identify small molecule agonists of the NFkB signaling pathway (AID 1159509; active = well fitted curve in the direction sought with a large enough effect in the signal ratio in the repeat runs, not every such curve was filed as active; the % refers to the signal ratio; also: series mostly up to about 61 µM). In outline:
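Readout: FRET fluorescence, 405 nm excitation, 460/530 nm emission; beta-lactamase expression disrupts FRET. Cells: ME-180 stably carrying NF-kB-driven bla reporter. Compound exposure 5 hr, 37 C, 5% CO2.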

Assay [12] can be described thus: qHTS assay to identify small molecule agonists of the NFkB signaling pathway - cell viability counter screen (AID 1159515; calls by dose curve; also: series mostly up to about 61 µM; nearly all actives have a fitted effect of over 55% in size). In outline: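 Parallel cytotoxicity counter screen in ME-180 cells carrying an NFkB-response-element beta-lactamase reporter, 2,000 cells/well. Compound exposure lasted 5 hr at 37 C, 5% CO2. Cell viability was quantified by CellTiter-Glo luminescence.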

Assay [13] is described as follows: qHTS assay to identify small molecule agonists of the endoplasmic reticulum stress response signaling pathway (AID 1159516; active = well fitted activation curve with a large enough effect in the signal ratio in the repeat runs, not every such curve was filed as active; the % refers to the signal ratio). In outline: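 Using a HeLa line with an ESRE-driven beta-lactamase gene, agonist activity was measured by FRET substrate fluorescence (460 and 530 nm emission) after cells were treated with compounds for 5 hr at 37 C and 5% CO2.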
Assay [14] can be described thus: qHTS assay to identify small molecule agonists of the endoplasmic reticulum stress response signaling pathway - cell viability counter screen (AID 1159517; calls by dose curve). In outline:
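After overnight attachment, ESRE-bla HeLa cells were treated with Tox21 library compounds for 5 hr. CellTiter-Glo luminescence, read 30 min post-addition at room temperature, reported viability.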

Assay [15] in a line: qHTS assay to identify small molecule antagonists of the retinoid-related orphan receptor gamma (ROR-gamma) signaling pathway - cell viability counter screen (AID 1159520). Also: nearly all actives have a fitted effect of over 50% in size. In outline:
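Cytotoxicity was read from cellular ATP (CellTiter-Glo luminescence) after 16 hr at 37 C with 1 uM doxycycline induction. The inducer was added 2 hr after compound transfer to Tet-on ROR gamma CHO cells.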

In assay [16] the target is Nuclear receptor ROR-gamma (Homo sapiens) (UniProt P51449). Put plainly: qHTS assay to identify small molecule antagonists of the retinoid-related orphan receptor gamma (ROR-gamma) signaling pathway (AID 1159521). In outline: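 RORγ antagonism is scored from reduced reporter luminescence in Tet-on CHO cells. Induction used 1 uM final doxycycline hyclate for 16 h at 37 C, following a 2 h compound exposure.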

Assay [17] is described as follows: qHTS assay to identify small molecule agonists of the AP-1 signaling pathway - cell viability counter screen (AID 1159525; calls by dose curve; also: nearly all actives have a fitted effect of over 55% in size). In outline:
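Intracellular ATP by Cell Titer Glo luminescence (30 min, RT) in the same ME-180 AP-1-bla wells after the 5 h compound exposure at 37 °C. Normalised to tetra n-octyl ammonium bromide and DMSO controls.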

The nature of assay [18]: qHTS assay to identify small molecule agonists of the AP-1 signaling pathway (AID 1159526; calls by dose curve).
The target in assay [19] is Bile acid receptor (Homo sapiens) (UniProt Q96RI1). Briefly: qHTS assay to identify small molecule antagonists of the farnesoid-X-receptor (FXR) signaling pathway (AID 743217; active = well fitted inhibition curve with a large enough effect in the signal ratio in the repeat runs, not every such curve was filed as active; the % refers to the signal ratio; also: potency is read from the fitted curve at half-maximal effect). In outline:
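Screen of the Tox21 10K library in quantitative HTS format using FXR-UAS-bla HEK 293T reporter cells. Agonist chenodeoxycholic acid, 50 uM final, added with compounds; 16 h incubation at 37 °C; beta-lactamase FRET fluorescence measured.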

The target is the same in assay [20]. Briefly: qHTS assay to identify small molecule agonists of the farnesoid-X-receptor (FXR) signaling pathway (AID 743220; active = well fitted activation curve with a large enough effect in the signal ratio in the repeat runs, not every such curve was filed as active; the % refers to the signal ratio). In outline:
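FXR-UAS-bla HEK 293T cells carrying a UAS-driven beta-lactamase reporter were plated for 5 h at 37C/5% CO2, then exposed to DMSO-dissolved Tox21 10K compounds for 16 h at 37C. A LiveBLAzer B/G FRET substrate was loaded for 2 h at room temperature before fluorescence reading.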

Chain of Bile acid receptor (Homo sapiens) (Q96RI1 whole entry, looked up): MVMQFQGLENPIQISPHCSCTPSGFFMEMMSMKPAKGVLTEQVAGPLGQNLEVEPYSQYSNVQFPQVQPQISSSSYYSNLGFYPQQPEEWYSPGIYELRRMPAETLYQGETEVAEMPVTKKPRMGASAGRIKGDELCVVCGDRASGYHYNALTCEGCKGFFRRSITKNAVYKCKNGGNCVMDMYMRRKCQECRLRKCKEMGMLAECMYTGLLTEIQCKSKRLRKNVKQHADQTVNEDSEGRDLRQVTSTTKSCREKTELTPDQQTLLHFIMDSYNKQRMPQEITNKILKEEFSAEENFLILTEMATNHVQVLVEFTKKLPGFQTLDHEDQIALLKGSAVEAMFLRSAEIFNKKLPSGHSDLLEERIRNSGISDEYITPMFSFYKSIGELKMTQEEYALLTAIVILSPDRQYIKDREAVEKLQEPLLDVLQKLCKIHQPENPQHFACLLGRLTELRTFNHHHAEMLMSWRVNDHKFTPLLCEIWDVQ
Chain of Vitamin D3 receptor (Homo sapiens) (P11473 whole entry, looked up): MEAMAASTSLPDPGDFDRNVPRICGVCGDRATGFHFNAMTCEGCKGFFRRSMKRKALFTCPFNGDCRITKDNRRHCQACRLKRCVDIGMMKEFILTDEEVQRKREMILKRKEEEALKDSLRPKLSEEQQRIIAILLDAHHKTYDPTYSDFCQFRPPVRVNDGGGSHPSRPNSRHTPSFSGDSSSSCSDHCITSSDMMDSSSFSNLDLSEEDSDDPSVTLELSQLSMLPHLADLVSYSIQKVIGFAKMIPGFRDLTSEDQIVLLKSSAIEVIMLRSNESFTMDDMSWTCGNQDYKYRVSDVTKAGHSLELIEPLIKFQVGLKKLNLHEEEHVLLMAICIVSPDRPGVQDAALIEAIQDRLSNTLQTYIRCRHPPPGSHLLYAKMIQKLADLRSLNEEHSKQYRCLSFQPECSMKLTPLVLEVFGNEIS

Take `CC1(C)[C@@H]2CC[C@@]1(C)C(=O)C2`: the result in [1], in [2], in [3], in assay [4], in [5] and in [6] was inactive. Besides, the compound was classed as inactive in assay [7], in [8], in [9], in assay [10], in assay [11] and in [12]. In addition, the compound was called inactive in assay [13] and in assay [14]. The Potency entry in assay [15], in assay [16], in assay [17] and in assay [18] was “inactive” each time.

Regarding `O=C1NC(=O)c2ccccc21`, the call in assay [1], in assay [3], in assay [5], in assay [20], in assay [6] and in [7] was inactive. Moreover, the compound was classed as inactive in [8], in assay [9], in assay [10], in assay [11], in [12] and in assay [13]. Also, the compound was classed as inactive in assay [14]. For the same compound, the Potency entry in assay [19], in [15], in assay [16], in [17] and in assay [18] was “inactive” throughout.

Regarding `Cc1cc(=O)[nH]c(=S)[nH]1`, the compound was called inactive in [1], in [2], in [3], in assay [4], in assay [5] and in assay [20]. The compound was called inactive in assay [6], in assay [7], in assay [8], in [10], in [11] and in [12]. Besides, the result in assay [13] and in [14] was inactive. For the same compound, the Potency result in assay [19], in [15], in assay [16], in assay [17] and in assay [18] was “inactive” each time.

As for `O=C(c1ccccc1)C(O)c1ccccc1` (stereo unspecified), the result in assay [1], in [2], in assay [3], in assay [4], in [5] and in [6] was inactive. Also, the outcome in assay [7], in [8], in assay [9], in [10], in [11] and in [13] was inactive. Also, in [14], the compound was classed as inactive. Further, the Potency entry in [15], in [16], in assay [17] and in [18] was “inactive” throughout.

In the case of `O=C(O)CCCCCCCC(=O)O`, the outcome in assay [1], in assay [3], in assay [5], in assay [6], in assay [7] and in assay [8] was inactive. Also, the compound was called inactive in [9], in assay [10], in assay [11], in assay [13] and in assay [14]. Further, the Potency entry in assay [15], in assay [16], in assay [17] and in assay [18] was “inactive” in each case.

`Oc1ccc(/C=C/c2cc(O)cc(O)c2)cc1`: the result in [1], in [2], in assay [3], in assay [5], in assay [20] and in assay [6] was inactive. Further, the compound was classed as inactive in assay [7], in assay [8], in [9], in assay [10], in assay [11] and in assay [13]. Besides, in assay [14], the call was inactive. Besides, in assay [19], the Potency is 24.5 µM (active). Also, the Potency result in assay [15], in assay [16], in assay [17] and in [18] was “inactive” throughout.

On to `COc1c2occc2cc2ccc(=O)oc12`, for which the call in assay [1], in assay [3], in assay [5], in assay [20], in assay [6] and in [7] was inactive. Besides, the call in assay [8], in assay [9], in assay [10], in [11], in assay [13] and in [14] was inactive. Further, the Potency entry in assay [19], in [15], in [17] and in [18] was “inactive” throughout.

Regarding `NC(=O)NC1NC(=O)NC1=O` (stereo unspecified), the compound was classed as inactive in assay [1], in assay [2], in assay [3], in assay [4], in [5] and in assay [6]. The compound was called inactive in assay [7], in assay [8], in [10], in [11], in assay [13] and in assay [14]. The Potency entry in [15], in assay [16], in assay [17] and in [18] was “inactive” throughout.

Regarding `Nc1ccn([C@H]2CC[C@@H](CO)O2)c(=O)n1`, the compound was called inactive in [1], in [2], in [3], in assay [4], in assay [5] and in assay [6]. The result in assay [10], in assay [11], in assay [13] and in [14] was inactive. The Potency result in assay [15], in assay [16], in assay [17] and in [18] was “inactive” each time.
